PubChem BioAssay AID652104 (National Center for Advancing Translational Sciences (NCATS), 2013)
The campaign covered roughly 410,000 compounds. About 7,200 (1.8%) were called active. Roughly 7% stayed inconclusive and do not appear here. Calls come from the whole dose curve; as a rule, active = well fitted activation curve with a large enough effect; inconclusive = small, poorly fitted or top-dose-only effect, or another doubt; inactive = no such curve, though single readings can be large or run the other way. Shown is part of a subset that was picked to be rich in actives.

Test: qHTS of TDP-43 Inhibitors; note: nearly all actives have a fitted effect of over 50% in size; for growth rescue (activation): % of control where 0% means no effect
Conditions: TDP-43 expressing yeast growth rescue, BacTiter-Glo, 24 h; series mostly up to 46.1 µM; growth rescue (activation): at the top concentration
Method in brief: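 Cell-based yeast growth screen: TDP-43 expression induced in galactose, inoculum OD600=0.02 after raffinose pregrowth to mid-log. Read-out BacTiter-Glo luminescence at 24 hr, 30 deg C; inhibition of toxicity seen as signal increase.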
Potency is the fitted concentration of half-maximal effect.

Growth rescue (activation), inactive:
COc1cccc(C(=O)Nc2c3c(nn2-c2cccc(C)c2C)CS(=O)(=O)C3)c1OC -20.6%
CCOc1ccc(CCNC(=O)c2csc3c2CCCCC3)cc1 9.4%
COc1cccc(C(=O)NCC(=O)OCc2cc(=O)n3ccsc3n2)c1 3.19%
CCOC(=O)CNc1nc(Cl)nc(Nc2ccccc2)n1 -4.82%
CCN(C(=O)Cn1c(=O)nc(-c2ccccc2)c2cc(Cl)ccc21)c1cccc(C)c1 18.1%
Cc1ccc(NC(=O)CSc2nnc3[nH]c(=O)cc(C)n23)cc1Cl 21.8%
Cc1c(NS(=O)(=O)c2ccc(Cl)cc2)c(=O)n(-c2ccccc2)n1C 10.6%
O=C(CSc1ccc(C(F)(F)F)cc1[N+](=O)[O-])NCCOc1ccccc1 -13.2%
CCc1noc(C)c1C(=O)N1CCCSC1=Nc1ccccc1OC 13.6%
Nc1c(C(=O)c2cccs2)sc2nsc(SCCN3CCCCC3)c12 -31%
Cc1nnc(SCc2cccc(Cl)c2)n(N)c1=O -2.32%
Cc1cc(Nc2ccc(C)c(C)c2)n2ncnc2n1 14.1%
Cc1ccc(C(=O)Nc2ccc(C(=O)O)cc2)cc1S(=O)(=O)Nc1ccccc1 22.9%
COC(=O)CN1C(C)=Nc2ccc(Br)cc2C1c1ccccc1 (centres undefined) -3.72%
CCn1c(C(=O)Nc2cc(Cl)ccc2C)cc2sc(Cl)cc21 5.74%
O=C(O)c1c(CNCc2cccc(F)c2)c2ccccc2n1Cc1ccccc1 24.3%
Cc1cccc(N2CCN(C(=O)CCn3c(=O)c4cccn4c4cccnc43)CC2C)c1 (centres undefined) 0%
CCC(=O)N1N=C(c2ccc(OC)cc2)CC1c1cn(-c2ccccc2)nc1-c1cccs1 (centres undefined) -13%
CCOCCCn1c(SCC(=O)Nc2ccc(CC)cc2)nc2ccccc2c1=O 8.55%
COc1ccc(NC(=O)c2cc([N+](=O)[O-])ccc2NC(=O)CNC2CCCCC2C)c(OC)c1 (centres undefined) -12.7%
Cc1ccc(-c2ccc(CN3C(C)C(=O)N(Cc4cn(CCC5OCCCO5)nn4)CCS3(=O)=O)cc2)cc1 (centres undefined) 4.45%
COc1cc(C(=O)NCCc2csc3nc(-c4ccccc4C)nn23)cc(OC)c1OC 3.64%
Cc1c(NC(=O)Cc2ccccc2)cccc1-c1nc2cccnc2s1 22.3%
CCS(=O)(=O)N1CCC(n2c(C)nc3cccnc32)CC1 24.4%
CCc1cnc2c(c1SCC(=O)c1ccccc1)c(=O)n(C)c(=O)n2C 16.8%
Cc1ccc(C(=O)Nc2ccc(OCc3cc(=O)n4c(C)csc4n3)cc2)cc1 13.1%
CCOc1ccc(C(=O)c2cn(Cc3ccccc3OC)c3ccc(F)cc3c2=O)cc1 17.6%
Cc1ccc2nc(NC(=O)c3nc(SCc4ccccc4F)ncc3Cl)sc2c1 11.2%
Cc1ccc(CN2CC(N3CCC(Cc4ccccc4)CC3)CS2(=O)=O)cc1 (centres undefined) 8.85%
Cc1nn(-c2ccccc2)c(-n2cccc2)c1C(=O)O 2.82%
C=CCC(NCc1ccco1)c1ccc(OC)cc1 (centres undefined) -8.96%
COc1cc(CNC(=O)c2cc3n(n2)CCCN(Cc2cccc(F)c2)C3=O)cc(OC)c1OC 11.2%
Cn1c(=O)c2sccc2n2c(CCC(=O)NCc3ccccc3Cl)nnc12 -16.2%
COc1cc(OC)c(N(C)C(=O)c2cc3c(=O)oc4ccccc4c3s2)cc1Cl 14.8%
CCCn1c(=N)n(CC(O)COc2ccccc2OC)c2ccccc21 (centres undefined) 13.5%
O=C(Nc1ccc(OC(F)(F)F)cc1)C1CCCN(S(=O)(=O)c2ccc(Br)s2)C1 (centres undefined) 0%
CCc1ccccc1NC(=O)c1cnn(-c2ccc(F)cc2)c1C1CCNCC1 23%
O=C(COC(=O)CSc1nnc(-c2ccc(Cl)cc2)o1)Nc1cc(Cl)cc(Cl)c1 2.47%
Cc1ccc(Cl)cc1N1CCN(C(=O)c2cn(C)c3ccc(S(=O)(=O)N(C)C4CCCCC4)cc3c2=O)CC1 -6.86%
COc1ccc(CCNC(=O)c2ccc3c(c2)sc2nc(-c4ccc(C)cc4)cn23)cc1OC 19.4%
COC(=O)CN1C(=O)CSc2ccc(S(=O)(=O)Nc3cc(C)ccc3C)cc21 -1.74%
CN1CCN(c2ccc(CNS(=O)(=O)c3cccc(F)c3)cc2)CC1 7.06%
COc1ccc(Br)cc1CN(C)CC(=O)Nc1cc([N+](=O)[O-])ccc1OC 0.246%
CCC(=O)N1c2ccccc2CC1C(=O)N1CCN(c2cccc(OC)c2)CC1 (centres undefined) 0%
CC(C)OCCCn1c(SCC(=O)c2ccccc2)nc2c(sc3ccccc32)c1=O 22.8%
CCC(C)[C@H]1COCCS(=O)(=O)N1Cc1ccc(C)cc1 (some centres undefined) 24.2%
CCOC(=O)/C(=C\c1ccc([N+](=O)[O-])cc1)C(=O)c1cc(C(C)=O)c(Nc2ccccc2)s1 3.18%
O=C(CO/N=C/c1ccccc1OC(F)F)NC1CCCC1 26.6% [at 9.22 µM]
CCCNC(=O)CCC(=O)N1Cc2ccccc2Oc2ncccc21 7.07% [at 9.22 µM]
C=CCNc1nc(C)nc(OC)n1 9.35%
CC(C)c1ccc(Cn2c(COc3ccccc3)nc3ccccc32)cc1 -4.54%
COc1ccc(C2CC(=O)C=C(NCC3CCCO3)C2)cc1 (centres undefined) 3.96%
Cc1cccc(NC(=O)Cn2c(=O)n(CCC(C)C)c(=O)c3cccnc32)c1 -4.57%
CO/N=C(\N)c1ccc([N+](=O)[O-])cc1 14.3%
COc1ccc(CNC(=O)c2ccc3c(O)c(S(=O)(=O)c4ccccc4)c(=O)[nH]c3c2)cc1 6.56%
Cc1cc(C)cc(NC(=O)Cn2nc(N3CCN(c4ccccc4)CC3)ccc2=O)c1 20.2%
Cc1ccc(-c2ccc(CCC(=O)O)n2-c2ccc(C(N)=O)cc2)cc1 24.7%
CC(=O)Oc1ccc(-c2cccc(C(=O)N3CCCCC3)c2)cc1 -16% [at 1.82 µM]
CC(C)NC(=O)C1CCC(Cn2c(=O)c3sccc3n(Cc3ccc(F)cc3)c2=O)CC1 (centres undefined) 17.9%
Cc1cn(C)c(CC(=O)NCc2ccccc2)c1C(=O)O 11.9%
CCc1ccc(NC(=O)c2cnc3c(-c4ccccc4)c(C)nn3c2C)cc1 20.4%
CCOC(=O)c1ccc(NC(=O)Cn2c(=O)n(-c3ccc(C)cc3)c(=O)c3c2cnn3C)cc1 3.5%
COCCNC(=O)c1ccc(S(=O)(=O)c2ccc(Cl)cc2)c(NC(C)=O)c1 2.43%
Cc1nc2nc3c(cn2n1)C(=O)CC(c1ccccc1)C3 (centres undefined) 13.9%
Cc1ccc(Cl)cc1N1CCN(S(=O)(=O)c2cc3[nH]c(=O)c(=O)[nH]c3cc2C)CC1 4.73%
CN=C(c1ccccc1)c1c(C)cccc1C 18%
CCCCc1c(-c2ccc(Br)cc2)ncn1CCc1ccccc1OC 43.7%
CCN1CCN(CCCNC(=O)c2ccc3c(c2)sc2nc(-c4ccc(OC)cc4)cn23)CC1 -44.4%
CCOC(=O)c1c(NC(=O)Cc2coc3ccc(CC)cc23)sc2c1CCC2 9.45%
COc1ccc(C2=NN(C(=O)CSc3nc(=O)n4ccc(C)cc4n3)C(c3ccc(C)cc3)C2)cc1 (centres undefined) 9.83%
Cc1cccc(C(=O)N2CCc3cc(CNC(=O)Cc4ccc(F)cc4)ccc32)c1 20.6%
COc1ccc(OC)c(CCNC(=O)CCCn2c(=O)c3cccn3c3cccnc32)c1 9.05%
Clc1cccc(-n2ncc3c(NCCc4ccccc4)ncnc32)c1 0%
CCCN(CCC)CCNC(=O)c1ccc2c(c1)NC(=O)C(CS(=O)(=O)Cc1cccc(Br)c1)N2 (centres undefined) -2.33%
O=C1OCC2=C1C(c1ccc(Cl)cc1)c1cc3c(cc1O2)OCO3 (centres undefined) -12.4%
Cc1cccc(C(=O)Nc2ccc(-c3nc4ncccc4o3)cc2C)c1 15.3%
O=C(CN1C(=O)CCn2nc(-c3ccccc3)cc21)NCc1ccccc1 18.2% [at 9.22 µM]
CCOC(=O)c1cc2occc2n1CC(=O)N1CCN(C(=O)c2ccco2)CC1 -23.7%
COc1ccc(OCCn2cc(C(=O)C3CCCCC3)c3ccccc32)cc1 -3.37%

Potency, active:
O=C(COC(=O)/C=C/c1cccc(Cl)c1)NCc1cccs1 20 µM
N#Cc1ccc(C2=CC(=O)C[C@H](c3ccc(Cl)cc3)C2)cc1 17.8 µM
CCc1cc2c(N3CCN(c4nnc(CC)s4)CC3)ncnc2s1 17.8 µM
CC(Nc1ccc([N+](=O)[O-])cc1[N+](=O)[O-])c1ccccc1 (centres undefined) 12.6 µM
Clc1ccc(Nc2nc(-c3cccs3)cs2)nc1 8.91 µM
Cc1cccc(Nc2nc(-c3ccccc3)cs2)n1 14.1 µM
COc1ccc(C(O)c2nc(-c3ccc4c(c3)OCO4)cs2)cc1 (centres undefined) 14.1 µM
CCCCCC(O)c1cccc(OCc2ccc3ccccc3n2)c1 (centres undefined) 12.6 µM
Cc1[nH]c2ccccc2c1C(c1ccccc1)c1cccs1 (centres undefined) 25.1 µM
CSc1nnc(NC(=O)c2nc(S(=O)(=O)Cc3ccc(C)cc3)ncc2Cl)s1 11.2 µM
CCOc1ccc(N(Cc2ccccc2)C(=O)c2nc(S(C)(=O)=O)ncc2Cl)cc1 17.8 µM
COc1cc([N+](=O)[O-])ccc1NC(=O)COC(=O)CCOc1ccc(C)cc1 17.8 µM
CC(C)c1cccc(-c2csc(C(O)c3ccccc3)n2)c1 (centres undefined) 17.8 µM
COc1ccc(NC(=O)C2Cc3c(-c4ccc(Cl)cc4)ccnc3O2)cc1 (centres undefined) 14.1 µM
COc1ccc(CN2CN(C3CCCC3)CSC2=S)cc1 15.8 µM
CC(C)c1ccc(CC(=O)N2CCC2(C)C(=O)NS(=O)(=O)c2ccc(C(C)(C)C)cc2)cc1 (centres undefined) 22.4 µM
O=C(c1cc(-c2ccc(O)cc2)on1)N1CCCc2ccccc21 12.6 µM
Cc1cccc(C)c1NC(=O)C(Cl)C(=O)c1ccccc1 (centres undefined) 3.98 µM
O=C(COC(=O)c1cccc(Cl)c1)NC1CCCCCCC1 22.4 µM

Potency, inactive:
COC[C@@H]1NS(=O)(=O)c2ccc(Br)cc2O[C@H]1c1ccccc1
